PubChem BioAssay AID488896 (Broad Institute, 2010)
Out of some 320,000 compounds screened, about 3,100 (0.97%) were called active. Shown is part of a subset that was picked to be rich in actives. Values without a mark were called inactive.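 How the source made its calls: active means mean replicate inhibition of at least 70% and a set share of replicates each scoring 70 or more; inconclusive means meets just one of the two criteria; inactive means fails both criteria.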

biological target: Scavenger receptor class B member 1 (Mus musculus) (UniProt Q61009); test: inhibitors of SR-BI mediated HDL lipid uptake, primary screen, ldlA[mSR-BI] cells, fluorescence, single point (AID 488896); settings: ldlA[mSR-BI] CHO cells, DiI-HDL uptake fluorescence, 3 h; at 12.5 µM; stronger effect = higher value;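 further: 0% = median of neutral control wells and 100% = median of positive control wells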
Sequence (Q61009 whole entry, looked up): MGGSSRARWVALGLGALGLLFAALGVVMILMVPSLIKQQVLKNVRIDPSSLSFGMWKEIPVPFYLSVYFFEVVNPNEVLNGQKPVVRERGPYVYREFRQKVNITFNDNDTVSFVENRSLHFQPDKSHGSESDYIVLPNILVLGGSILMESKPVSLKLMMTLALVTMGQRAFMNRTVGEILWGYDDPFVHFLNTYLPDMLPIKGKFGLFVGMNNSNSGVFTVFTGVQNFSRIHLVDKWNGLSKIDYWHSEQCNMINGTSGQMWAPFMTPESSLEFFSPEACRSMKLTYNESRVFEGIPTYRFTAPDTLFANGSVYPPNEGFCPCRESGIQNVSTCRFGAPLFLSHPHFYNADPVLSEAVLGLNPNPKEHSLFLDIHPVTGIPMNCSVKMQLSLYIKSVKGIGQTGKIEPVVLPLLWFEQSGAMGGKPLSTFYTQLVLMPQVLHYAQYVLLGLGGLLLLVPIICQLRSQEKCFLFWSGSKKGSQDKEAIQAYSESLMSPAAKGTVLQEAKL

| SMILES | inhibition |
| --- | --- |
| O=C(CC1SC(N2CCOCC2)=NC1=O)Nc1ccccc1F (stereo unspecified) | -4.16% |
| Cc1cccc(NC(=O)CSc2nnc(-c3ccco3)o2)c1 | -5.55% |
| CS(=O)(=O)c1ccc2nc(NC(=O)C3C4C=CC(C4)C3C(=O)O)sc2c1 (stereo unspecified) | 5.33% |
| COc1ccc(-c2nc3n(c2Br)CCC3)cc1 | 4.81% |
| CCOc1ccc(S(=O)(=O)N2CCN(C(=O)c3oc4ccccc4c3C)CC2)cc1 | -15.2% |
| CCOc1cc(NC(=O)c2ccccn2)c(OCC)cc1NC(=O)c1ccc(OC)cc1 | 72.3% (active) |
| c1ccc(CCc2ccccn2)cc1 | -7.77% |
| O=C(Nc1ccc(-c2csc(Nc3cccc(C(F)(F)F)c3)n2)cc1)c1cccc(C(F)(F)F)c1 | 109% (active) |
| COc1ccc(Cl)cc1NC(=O)c1oc(C)nc1C | 10.4% |
| COc1ccc(-c2nnn(CC(=O)N(CCO)C(C(=O)NC3CCCC3)c3ccc(F)cc3)n2)cc1 (stereo unspecified) | 10.5% |
| COc1ccc2[nH]c3c(c2c1)CCN1C(=O)C(CC(=O)NCCc2ccccn2)C[C@H](C(=O)N2CCOCC2)[C@@]31C (stereo partly specified) | -24.1% |
| CCOc1ccc(NC(=O)c2ccc(NC(=O)CN3C(=O)C(=O)N(CC(C)C)C3=O)cc2)cc1 | 75.7% (active) |
| CC/C(=C\c1ccc(Cl)cc1)c1ccncc1 | 29.1% |
| C/C(=N\NC(=O)c1ccc(NS(=O)(=O)c2cccs2)cc1)c1ccc2ccccc2c1 | 75.7% (active) |
| Cc1nn(-c2ccc(F)cc2)c(Cl)c1/C=C(/CCC(=O)O)c1nc2ccccc2s1 | -16% |
| CCOc1ccc(NC(=O)N2CCN(CC)CC2)cc1 | -5.71% |
| Cc1ccc(C(=O)O)cc1NC(=O)c1ccc(Cn2nc(C)c(Cl)c2C)o1 | 4.04% |
| CCOc1cc(N2CCOCC2)c(OCC)cc1NC(=O)COc1cccc(Cl)c1 | 74.8% (active) |
| O=C(Nc1ccccc1Cl)c1ccccc1S(=O)(=O)c1ccccc1[N+](=O)[O-] | 4.02% |
| CCCC(=O)Nc1ccc(Cl)c(NC(=O)c2ccc(Br)o2)c1 | 70.8% (active) |
| Cc1ccccc1OCC(=O)Nc1ccc2c(c1)ncn2C | 9.34% |

| SMILES | inhibition |
| --- | --- |
| COC(=O)C1CC2=C(CC(C)(C)CC2=O)N(c2ccccc2)C1=O (stereo unspecified) | -15.5% |
| CCC(=O)c1ccc(OCC(=O)Nc2ccc(N3CCCCC3)cc2)cc1 | 35.5% |
| Cc1ccc(C)c(N2CCN(C(=O)Cn3ncn4cccc4c3=O)CC2)c1 | 10.1% |
| CCc1ccc2c(c1)C1(NN=C(c3ccccc3)S1)C(=O)N2 (stereo unspecified) | 115% (active) |
| CC/C(=C(/c1ccccc1)c1ccc(OCC[N+](C)(C)C)cc1)c1ccccc1 | -44.1% |
| CN(C)c1ccc(C2N(C)C(=O)c3ccccc3N2C)cc1 (stereo unspecified) | -4.86% |
| COc1ccc(-c2nc3c(s2)CCc2onc(-c4ccc(OC)cc4)c2-3)cc1 | 75.1% (active) |
| Cc1cccc(NC(=O)c2ccc([N+](=O)[O-])o2)c1 | 0.0135% |
| CCCCN(C(=O)c1cccc(N2C(=O)c3ccccc3C2=O)c1)c1c(N)n(CCCC)c(=O)[nH]c1=O | 9.37% |
| CC(C)(C)C(=O)Nc1cccc(-c2ccc[nH]2)n1 | -5.41% |
| C=CCOC(=O)N1CCC2CC1c1cc(-c3ccc(OC)cc3)ccc12 (stereo unspecified) | -4.14% |
| CCCN(CCC)S(=O)(=O)c1cc2c(cc1Br)CCN2C(=O)CC | 7.1% |
| CN(C)c1ccc(/C=N/Nc2cc(N3CCOCC3)nc(N3CCOCC3)n2)cc1 | 78.8% (active) |
| COc1cc(OC)c(C(=O)Nc2ccccc2-c2ccccc2)cc1OC | 20.8% |
| CCN1/C(=C/C(=S)Nc2ccccc2)Sc2ccccc21 | 80.2% (active) |
| COc1cccc(C(=O)N/N=C(\C)c2cccc(NC(=O)c3ccc(F)cc3)c2)c1OC | 61% |
| CN(C)C(CNC(=O)c1cc2ccccc2o1)c1ccccc1 (stereo unspecified) | 6.69% |
| CC1=C(C)CC(C(=O)NNC(=O)c2ccccc2O)C(C(=O)O)C1 (stereo unspecified) | 13.9% |
| Cc1cc2c(cc1C)NC1(C[C@H]3CCC(=O)N4CC[C@@H](C1)[C@@H]34)C(=NC(C)(C)CC(C)(C)C)N2 (stereo partly specified) | -27.8% |
| NC(CSC1(c2ccccc2)c2ccccc2-c2ccccc21)C(=O)O (stereo unspecified) | -5.45% |
| CC(C)(C)S(=O)(=O)N1Cc2cc(CO)cc(CCO)c2[C@H]1CCO | 2.47% |

| SMILES | inhibition |
| --- | --- |
| O=C(NOCc1ccccc1)c1cccc([N+](=O)[O-])c1 | -13.8% |
| CCOC(=O)COc1ccc([N+](=O)[O-])cc1 | -24.5% |
| COc1cc(/C=N/NC(=O)Cc2ccccc2)cc(OC)c1OC | 3.39% |
| COc1ccc(OC)c(-c2csc(NC(=O)COC(=O)C3CC3)n2)c1 | 29.7% |
| Cc1nc(-c2ccc(Cl)cc2)sc1C(=O)NN | 25.2% |
| CC(C)(C)OC(=O)N1CCC(C(=O)Nc2cccc(C(=O)NCCc3ccccc3)c2)CC1 | 52.6% |
| COc1ccc(Nc2ncc(F)c(N3CCOCC3)n2)cc1 | 22.2% |
| CCC(C(=O)OCC(=O)Nc1ccc(C(=O)Nc2ccc(OC)cc2)cc1)c1ccccc1 (stereo unspecified) | 79.1% (active) |
| CSCCC(NS(=O)(=O)c1ccc(C)cc1)C(=O)N(C)CC(=O)Nc1ccccc1Br (stereo unspecified) | 16.3% |
| O=C(OCCOc1ccccc1Cl)c1cc(S(=O)(=O)N2CCCCC2)ccc1N1CCOCC1 | -9.43% |
| CCn1c(-c2cc(OC)ccc2OC)csc1=Nc1c(C)n(C)n(-c2ccccc2)c1=O | -4.8% |
| Cc1nc2ccc(N)nc2nc1C | 22.1% |
| O=C(Nc1ccccc1)c1ccc2c(c1)OCCCO2 | -9.51% |
| COc1cc(NC(=O)c2cccs2)ccc1NC(=O)c1ccccc1Cl | 83.3% (active) |
| CN(O)C(=S)c1ccccc1 | -24.5% |
| COc1ccc(/C=C2/C(=O)N(c3ccccc3)N=C2C)c(OC)c1 | 30.7% |
| CC(=NNC(=S)N1CCCCCC1)c1ccccn1 | 22.4% |
| O=C1OCC2=C1C(c1ccc(Cl)cc1)c1cc3c(cc1O2)OCO3 (stereo unspecified) | 14% |
| O=C(N/N=C/c1ccccc1O)C1CCCC1 | 4.81% |
